# Reference: article PMC7862700, “An all-to-all approach to the identification of sequence-specific readers for epigenetic DNA modifications on cytosine”
# Assays:
# Experiment in all cases: DAPPL (digital affinity profiling via proximity ligation, sequencing); 10 mM Tris-HCl pH 7.5, 50 mM NaCl, 1 mM DTT, 4% glycerol, room temperature, 30 min; GST-TFs on glutathione beads, 16-mer random dsDNA library, 0.1% formaldehyde crosslink after washing; high values mean tight binding
# Details in all cases: protein: recombinant; tags: N-terminal GST; dsDNA, one strand shown
# FLI1 = molecular target: T1, FLI1 (Homo sapiens, UniProt Q01543 1-452)
# T1 sequence: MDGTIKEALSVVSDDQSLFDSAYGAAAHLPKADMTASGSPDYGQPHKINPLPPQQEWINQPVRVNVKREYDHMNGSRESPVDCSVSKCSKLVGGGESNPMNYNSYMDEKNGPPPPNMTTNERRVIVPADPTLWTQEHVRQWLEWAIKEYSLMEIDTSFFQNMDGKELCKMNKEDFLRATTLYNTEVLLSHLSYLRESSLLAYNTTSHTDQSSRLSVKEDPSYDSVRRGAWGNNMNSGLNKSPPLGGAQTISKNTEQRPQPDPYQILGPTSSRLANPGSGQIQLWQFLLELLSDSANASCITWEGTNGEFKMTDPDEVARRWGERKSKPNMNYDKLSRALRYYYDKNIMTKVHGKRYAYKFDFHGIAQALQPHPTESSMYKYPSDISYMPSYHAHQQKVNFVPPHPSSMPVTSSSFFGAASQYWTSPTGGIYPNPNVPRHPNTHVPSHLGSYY
# In short: (§1)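 Human transcription factors fused to GST were expressed in yeast, captured on glutathione beads, given DNA barcodes and pooled with a GST-only negative control. Pools were incubated with 200 nmole of a 16-mer random double-stranded DNA library in Tris/NaCl/DTT/glycerol buffer at room temperature for 30 min. They were then washed, crosslinked with 0.1% formaldehyde, proximity-ligated (BsaI/T4 ligase, 1 h, 37 °C), PCR-amplified and sequenced on an Illumina NextSeq500. Binding signal is each 6-mer's read frequency for a factor divided by its frequency for the GST control.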
# ELK1 = molecular target: T2, ELK1 (Homo sapiens, UniProt P19419 1-428)
# T2 sequence: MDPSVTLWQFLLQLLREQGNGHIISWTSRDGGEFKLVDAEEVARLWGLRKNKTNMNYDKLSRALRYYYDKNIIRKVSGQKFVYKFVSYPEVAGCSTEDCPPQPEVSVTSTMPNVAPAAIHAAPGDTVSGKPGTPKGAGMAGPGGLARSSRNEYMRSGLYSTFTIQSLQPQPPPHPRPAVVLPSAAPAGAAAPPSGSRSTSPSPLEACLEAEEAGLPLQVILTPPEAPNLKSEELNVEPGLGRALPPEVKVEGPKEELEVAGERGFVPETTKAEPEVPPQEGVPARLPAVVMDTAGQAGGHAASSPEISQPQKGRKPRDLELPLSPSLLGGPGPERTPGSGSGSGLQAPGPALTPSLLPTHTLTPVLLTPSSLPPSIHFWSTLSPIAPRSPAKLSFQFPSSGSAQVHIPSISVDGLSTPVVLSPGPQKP
# In short: as §1
# GABPA = molecular target: T3, GABPA (Homo sapiens, UniProt Q06546 1-454)
# T3 sequence: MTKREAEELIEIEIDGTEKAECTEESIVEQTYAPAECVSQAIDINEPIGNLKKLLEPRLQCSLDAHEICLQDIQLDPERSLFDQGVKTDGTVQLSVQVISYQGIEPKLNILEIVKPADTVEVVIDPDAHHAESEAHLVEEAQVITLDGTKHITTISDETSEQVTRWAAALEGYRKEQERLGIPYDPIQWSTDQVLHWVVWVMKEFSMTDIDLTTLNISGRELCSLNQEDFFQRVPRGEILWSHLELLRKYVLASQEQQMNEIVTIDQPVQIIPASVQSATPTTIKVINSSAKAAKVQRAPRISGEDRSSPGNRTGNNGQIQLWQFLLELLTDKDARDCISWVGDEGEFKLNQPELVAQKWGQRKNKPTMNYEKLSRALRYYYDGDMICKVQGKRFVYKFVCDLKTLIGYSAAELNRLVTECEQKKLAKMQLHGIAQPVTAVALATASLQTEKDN
# In short: as §1
# ERG = molecular target: T4, ERG (Homo sapiens, UniProt P11308 1-479)
# T4 sequence: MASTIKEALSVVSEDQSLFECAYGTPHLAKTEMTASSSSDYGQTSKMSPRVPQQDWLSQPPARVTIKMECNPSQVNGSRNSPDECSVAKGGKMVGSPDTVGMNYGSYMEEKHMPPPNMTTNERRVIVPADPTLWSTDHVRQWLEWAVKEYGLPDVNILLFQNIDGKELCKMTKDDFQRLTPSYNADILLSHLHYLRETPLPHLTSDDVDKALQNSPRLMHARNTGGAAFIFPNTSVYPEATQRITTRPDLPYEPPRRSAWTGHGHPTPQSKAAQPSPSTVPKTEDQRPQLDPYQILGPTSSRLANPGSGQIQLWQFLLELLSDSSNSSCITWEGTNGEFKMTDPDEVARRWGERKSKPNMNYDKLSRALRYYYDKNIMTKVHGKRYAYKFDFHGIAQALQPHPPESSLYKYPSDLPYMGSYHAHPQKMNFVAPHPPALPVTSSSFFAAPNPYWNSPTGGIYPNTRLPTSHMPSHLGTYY
# In short: as §1
# ELF1 = ELF1 (Homo sapiens, UniProt P32519 1-619)
# Sequence of ELF1 (P32519 whole entry): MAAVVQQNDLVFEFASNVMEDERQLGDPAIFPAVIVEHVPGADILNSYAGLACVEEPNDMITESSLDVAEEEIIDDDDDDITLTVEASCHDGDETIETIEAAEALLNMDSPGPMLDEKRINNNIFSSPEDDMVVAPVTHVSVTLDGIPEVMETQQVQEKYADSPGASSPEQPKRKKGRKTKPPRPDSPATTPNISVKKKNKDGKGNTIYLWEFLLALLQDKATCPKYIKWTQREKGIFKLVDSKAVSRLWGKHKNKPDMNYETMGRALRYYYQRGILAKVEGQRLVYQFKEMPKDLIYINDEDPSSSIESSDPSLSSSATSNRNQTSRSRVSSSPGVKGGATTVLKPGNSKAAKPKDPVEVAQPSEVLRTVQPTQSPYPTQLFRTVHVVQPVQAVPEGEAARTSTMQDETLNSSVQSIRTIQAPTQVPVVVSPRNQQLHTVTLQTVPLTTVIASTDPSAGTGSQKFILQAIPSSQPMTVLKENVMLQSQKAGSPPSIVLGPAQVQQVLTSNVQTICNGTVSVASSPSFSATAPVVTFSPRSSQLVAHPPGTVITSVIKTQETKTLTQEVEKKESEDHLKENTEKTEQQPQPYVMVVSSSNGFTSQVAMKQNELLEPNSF
# In short: as §1
# EHF = molecular target: T5, EHF (Homo sapiens, UniProt Q9NZC4 1-300)
# T5 sequence: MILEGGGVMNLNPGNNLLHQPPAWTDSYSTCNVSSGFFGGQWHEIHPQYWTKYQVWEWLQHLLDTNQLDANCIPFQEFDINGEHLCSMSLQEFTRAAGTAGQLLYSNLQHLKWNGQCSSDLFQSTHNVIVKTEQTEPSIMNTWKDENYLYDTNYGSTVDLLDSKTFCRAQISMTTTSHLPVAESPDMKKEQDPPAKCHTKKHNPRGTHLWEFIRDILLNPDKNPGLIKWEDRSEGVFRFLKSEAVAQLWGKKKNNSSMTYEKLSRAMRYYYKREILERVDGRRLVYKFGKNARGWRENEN
# In short: as §1
# SPI1 = SPI1 (Homo sapiens, UniProt P17947 1-270)
# In short: as §1
# SPIB = SPIB (Homo sapiens, UniProt Q01892 1-262)
# Sequence of SPIB (Q01892 whole entry): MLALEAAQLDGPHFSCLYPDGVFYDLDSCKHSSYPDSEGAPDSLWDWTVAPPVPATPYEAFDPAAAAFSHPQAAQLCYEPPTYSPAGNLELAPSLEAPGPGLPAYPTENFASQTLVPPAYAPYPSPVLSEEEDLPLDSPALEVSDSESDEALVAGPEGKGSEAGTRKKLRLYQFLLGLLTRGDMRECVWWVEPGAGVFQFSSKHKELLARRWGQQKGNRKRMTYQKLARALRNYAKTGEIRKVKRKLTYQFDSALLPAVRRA
# In short: as §1
# ELK3 = molecular target: T6, ELK3 (Homo sapiens, UniProt P41970 1-407)
# T6 sequence: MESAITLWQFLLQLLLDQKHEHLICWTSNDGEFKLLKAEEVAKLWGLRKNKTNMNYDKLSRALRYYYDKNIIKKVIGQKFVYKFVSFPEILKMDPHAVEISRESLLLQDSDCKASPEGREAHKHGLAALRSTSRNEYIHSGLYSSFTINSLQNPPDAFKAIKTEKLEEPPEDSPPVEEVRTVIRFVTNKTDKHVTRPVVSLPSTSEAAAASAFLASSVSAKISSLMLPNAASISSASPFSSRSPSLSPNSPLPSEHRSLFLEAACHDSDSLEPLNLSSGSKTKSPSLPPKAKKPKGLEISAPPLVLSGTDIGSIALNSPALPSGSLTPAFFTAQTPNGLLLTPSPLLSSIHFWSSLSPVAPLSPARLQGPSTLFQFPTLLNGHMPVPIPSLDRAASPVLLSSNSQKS
# In short: as §1
sequence,measurement,setting,value
TGTTTT,binding signal,FLI1,"1.36 fold enrichment (6-mer frequency, TF over GST control)"
same,binding signal,ELK1,"1.32 fold enrichment (6-mer frequency, TF over GST control)"
same,binding signal,GABPA,"1.35 fold enrichment (6-mer frequency, TF over GST control)"
same,binding signal,ERG,"1.26 fold enrichment (6-mer frequency, TF over GST control)"
same,binding signal,ELF1,"1.34 fold enrichment (6-mer frequency, TF over GST control)"
same,binding signal,EHF,"1.35 fold enrichment (6-mer frequency, TF over GST control)"
same,binding signal,SPI1,"1.43 fold enrichment (6-mer frequency, TF over GST control)"
same,binding signal,SPIB,"1.3 fold enrichment (6-mer frequency, TF over GST control)"
same,binding signal,ELK3,"1.43 fold enrichment (6-mer frequency, TF over GST control)"
